From PubChem BioAssay
dFosB act-1: activators of delta FosB homodimer, primary screen, biochemical, fluorescence polarization, TAMRA-CDK5 oligo, single point; Protein FosB (Mus musculus), P13346; activation, % at 25 µM; purified delta FosB; percent of positive-control signal above neutral wells; 0.99% of 340,000 active;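 active means mean activation above about 17%, with every replicate also reaching it, limit read from the data, passing the limit was not always enough; inconclusive means only one of the two conditions met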
Target sequence (P13346 whole entry, looked up): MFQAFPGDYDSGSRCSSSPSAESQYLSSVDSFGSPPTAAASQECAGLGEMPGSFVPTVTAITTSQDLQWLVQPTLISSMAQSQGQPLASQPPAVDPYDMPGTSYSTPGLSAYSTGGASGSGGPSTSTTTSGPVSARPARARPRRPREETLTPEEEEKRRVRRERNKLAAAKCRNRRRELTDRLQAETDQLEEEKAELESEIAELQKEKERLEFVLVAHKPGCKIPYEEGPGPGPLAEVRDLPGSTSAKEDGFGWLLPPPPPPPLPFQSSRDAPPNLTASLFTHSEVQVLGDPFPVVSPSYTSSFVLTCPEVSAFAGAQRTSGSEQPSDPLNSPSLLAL
PvdQ inh: P. aeruginosa PvdQ acylase inhibitors, primary screen, biochemical, fluorescence, plate reader and imaging, single point. 0.063% of 340,000 active. inhibition, % at 10 µM. PvdQ acylase [Pseudomonas aeruginosa LESB58]. purified PvdQ acylase. AID 488965, 2010; in the data active means inhibition above about 30%, passing the limit was not always enough; inconclusive means no clear call, values can overlap the other calls
CDK5 inh: inhibitors of human CDK5/p35 kinase, primary screen, biochemical, single concentration | Cyclin-dependent kinase 5 (Homo sapiens) + Cyclin-dependent kinase 5 activator 1 (Homo … | Recombinant CDK5/p35, ADP-Glo luminescence, 60 min | inhibition, % at 10 µM | 0.01% of 330,000 active | AID 488839, 2010;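 active means highest replicate inhibition of at least 50% and at least 75% of replicates reaching 50%; inconclusive means only one of the two criteria met; inactive means both criteria failed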
PglD DTNB: C. jejuni PglD acetyltransferase inhibitors, primary screen, biochemical, DTNB colorimetric, single point; UDP-N-acetylbacillosamine N-acetyltransferase PglD (Campylobacter jejuni); purified PglD enzyme, DTNB colorimetric CoA detection; inhibition, % at 12.5 µM; 0.098% of 360,000 active; in the data active means inhibition above about 16%, passing the limit was not always enough; inconclusive means no clear call, values can overlap the other calls
FGF22 binding: binders of human FGF22 protein, primary screen, FGF22 synaptogenesis inhibitor project, biophysical, thermal shift, single point | recombinant FGF22 thermal shift, SYPRO orange fluorescence; percent of sucrose octasulfate shift, DMSO zero | AID 651658, 2012 | activity (Tm shift, normalised), % at 9.99 µM | 1.5% of 340,000 active | Fibroblast growth factor 22 (Homo sapiens), Q9HCT0;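 active means mean Tm shift, scaled 0 neutral to 100 positive control, at about 1.3% or above, every replicate too, limit read from the data; inconclusive means no clear call, values can overlap the other calls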
Target sequence (Q9HCT0 whole entry, looked up): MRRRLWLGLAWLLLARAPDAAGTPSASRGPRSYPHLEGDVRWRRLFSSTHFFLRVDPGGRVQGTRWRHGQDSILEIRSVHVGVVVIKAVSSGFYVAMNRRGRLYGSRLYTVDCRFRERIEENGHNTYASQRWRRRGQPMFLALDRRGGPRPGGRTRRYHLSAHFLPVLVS
SIRT5 block: SIRT5 desuccinylase inhibitors, primary screen, biochemical, fluorescence imaging, single point, set 5. NAD-dependent protein deacylase sirtuin-5, mitochondrial (Homo sapiens), Q9NXA8. Purified SirT5, succinyl-peptide AMC, trypsin-coupled fluorescence. inhibition, % at 15 µM. 1.1% of 330,000 active. AID 652115, 2013; in the data active means inhibition above about 15%; inconclusive means no clear call, values can overlap the other calls
dFosB act-2: activators of mouse delta FosB DNA binding, confirmation, biochemical, fluorescence polarization, TAMRA-CDK5 oligo, cherry-picked samples; activation, % at 24.9 µM; purified delta FosB; normalised: neutral wells 0, positive control 100; shares compounds with dFosB act-1; 2,400 tested, under 10 active; AID 588690, 2011;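 active means highest replicate activation at or above 34% and every replicate reaching that threshold; inconclusive means meets only one of the two criteria; inactive means meets neither criterion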;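 further: higher polarization means more probe DNA bound by delta FosB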
A number is an active result. Hits are enriched below; roughly 2.8% of the tested compounds scored in any of these assays.

Results for CO[C@@H]1CN(C)C(=O)c2ccc(NC(=O)c3cccc(F)c3)cc2OC[C@H](C)N(CC2CC2)C[C@@H]1C ?
PglD DTNB: inactive; FGF22 binding: inactive; SIRT5 block: inactive

What do the screens show for `CC(=O)Nc1ccc(NC(=O)C2CCCN(c3nnc(-n4cccc4)s3)C2)cc1` (stereo not drawn)?
dFosB act-1: 31; PvdQ inh: inactive; CDK5 inh: inactive; dFosB act-2: inactive

How did CC(C)NC(=O)N(C)C[C@H]1Oc2ccc(NC(=O)CCCCCC(=O)Nc3ccccc3N)cc2CC(=O)N([C@@H](C)CO)C[C@@H]1C do in these assays?
PglD DTNB: inactive; FGF22 binding: inactive; SIRT5 block: inactive

Results for C=CCOc1ccc(CN(C)CC(O)COc2cccc3ccccc23)cc1 (stereo not drawn) ?
dFosB act-1: 19; PvdQ inh: inactive; CDK5 inh: inactive; PglD DTNB: inactive; FGF22 binding: inactive; SIRT5 block: inactive; dFosB act-2: inactive

What do the screens show for `C[C@@H]1CN([C@@H](C)CO)S(=O)(=O)c2ccc(C#CC3CC3)cc2O[C@@H]1CN(C)C(=O)c1ccncc1`?
PglD DTNB: inactive; FGF22 binding: inactive; SIRT5 block: inactive

Results for O=C(/C=C/c1ccccc1)NC(=S)Nc1ccccc1C(=O)NC1CCCCC1 ?
dFosB act-1: 39.3; PvdQ inh: inactive; CDK5 inh: inactive; PglD DTNB: inactive; dFosB act-2: inactive

How did C[C@H](CO)N1C[C@H](C)[C@H](CN(C)C(=O)NC2CCCCC2)Oc2cc(C#Cc3ccc(F)cc3)ccc2S1(=O)=O do in these assays?
PglD DTNB: inactive; FGF22 binding: inactive; SIRT5 block: inactive

Results for COCCSc1nnc(NC(=O)c2ccc(OC)c([N+](=O)[O-])c2)s1 ?
dFosB act-1: 26.3; PvdQ inh: inactive; CDK5 inh: inactive; FGF22 binding: inactive; SIRT5 block: inactive; dFosB act-2: inactive

What do the screens show for `C[C@@H]1CN([C@H](C)CO)C(=O)c2cc(-c3ccccc3F)cnc2O[C@@H]1CN(C)C(=O)NC1CCCC1`?
PglD DTNB: inactive; FGF22 binding: inactive; SIRT5 block: inactive

What do the screens show for `Cc1ccc(NC(=O)Cn2nnc(-c3ccc4c(c3)OCO4)n2)cc1F`?
dFosB act-1: 22.7; PvdQ inh: inactive; CDK5 inh: inactive; PglD DTNB: inactive; FGF22 binding: inactive; dFosB act-2: inactive

How did CCCCC(=O)Nc1nnc(S(=O)(=O)N(CC)c2ccccc2)s1 do in these assays?
dFosB act-1: 18.0; PvdQ inh: inactive; CDK5 inh: inactive; PglD DTNB: inactive; FGF22 binding: inactive; SIRT5 block: inactive; dFosB act-2: inactive

Results for Cc1cc(C)cc(NC(=O)[C@H](NC(=O)[C@@H]2Cc3ccccc3CN2)c2ccccc2)c1 ?
dFosB act-1: 47.2; PvdQ inh: inactive; CDK5 inh: inactive; dFosB act-2: inactive

What do the screens show for `O=C(CN(C(=O)CNC(=O)c1cccs1)c1ccc(F)cc1)NC1CCCC1`?
dFosB act-1: inactive; PvdQ inh: inactive; CDK5 inh: inactive; PglD DTNB: inactive; FGF22 binding: inactive

What do the screens show for `Cc1n[nH]c(C)c1CCc1nc2c3ccccc3nc(SCC(=O)Nc3ccccc3F)n2n1`?
dFosB act-1: 57; PvdQ inh: inactive; CDK5 inh: inactive; PglD DTNB: inactive; dFosB act-2: inactive

Results for Cc1cccc(CC2S/C(=N/N=C/c3ccco3)NC2=O)c1 (stereo not drawn) ?
dFosB act-1: 25; PvdQ inh: inactive; CDK5 inh: inactive; PglD DTNB: inactive; FGF22 binding: inactive; SIRT5 block: inactive; dFosB act-2: inactive

What do the screens show for `Cc1ccc(S(=O)(=O)Nc2ccc3c(c2)C(=O)N([C@@H](C)CO)C[C@@H](C)[C@@H](CN(C)C(=O)CCCN(C)C)OCCCC[C@H](C)O3)cc1`?
PglD DTNB: inactive; FGF22 binding: inactive; SIRT5 block: inactive

What do the screens show for `CCOc1ccc(-c2nnn(CC(=O)Nc3cccc(OC)c3)n2)cc1OCC`?
dFosB act-1: 19.0; PvdQ inh: inactive; CDK5 inh: inactive; PglD DTNB: inactive; dFosB act-2: inactive

How did COc1ccccc1/C=N/NC(=O)c1cccc2ccccc12 do in these assays?
dFosB act-1: 37; PvdQ inh: inactive; CDK5 inh: inactive; PglD DTNB: inactive; FGF22 binding: inactive; SIRT5 block: inactive; dFosB act-2: inactive

What do the screens show for `NC(=O)Cn1cc(/C=N/NC(=O)c2ccc(Cn3cc(Cl)cn3)o2)c(-c2ccccc2)n1`?
dFosB act-1: 36; PvdQ inh: inactive; CDK5 inh: inactive; PglD DTNB: inactive; FGF22 binding: inactive; SIRT5 block: inactive; dFosB act-2: inactive

What do the screens show for `COCC(=O)Nc1ccc2c(c1)OC[C@@H](C)N(Cc1cccc(F)c1)C[C@@H](C)[C@H](OC)CN(C)C2=O`?
PglD DTNB: inactive; FGF22 binding: inactive; SIRT5 block: inactive

Results for CC[n+]1c(/C=C2/C=C(C)CC(C)C2)sc2ccccc21 (stereo not drawn) ?
dFosB act-1: inactive; PvdQ inh: inactive; CDK5 inh: inactive; FGF22 binding: inactive; SIRT5 block: inactive

How did Cc1nc2ccccn2c1C(=O)CSc1ccc(Cl)cc1Cl do in these assays?
dFosB act-1: 49.8; PvdQ inh: inactive; CDK5 inh: inactive; PglD DTNB: inactive; dFosB act-2: inactive

How did CCS(=O)(=O)N1CCCCN2[C@H](CO)[C@@H](c3ccc(-c4cccc(C#N)c4)cc3)[C@@H]2C1 do in these assays?
PglD DTNB: inactive; FGF22 binding: inactive; SIRT5 block: inactive

How did O=S(=O)(NC1=NCCC1)c1cccc(NS(=O)(=O)c2ccc(F)c(Cl)c2)c1 do in these assays?
dFosB act-1: inactive; PvdQ inh: inactive; CDK5 inh: inactive; PglD DTNB: inactive; FGF22 binding: inactive; SIRT5 block: inactive

How did COc1ccc(CN(C)C[C@H]2Oc3ccc(NS(=O)(=O)c4cccs4)cc3CC(=O)N([C@@H](C)CO)C[C@@H]2C)cc1 do in these assays?
FGF22 binding: inactive; SIRT5 block: inactive

How did O=C(NCc1ccncn1)[C@@H]1[C@@H](CO)[C@@H]2Cn3c(ccc(-c4cccc(F)c4)c3=O)[C@@H]2N1CC1CC1 do in these assays?
PglD DTNB: inactive; FGF22 binding: inactive; SIRT5 block: inactive
